From PubChem BioAssay (NCI)
The panel holds about 79,000 compounds, 15% with a hit somewhere; the sample as a whole holds those more often. No stated cut-off is given here; in the data, active means growth inhibition above about 70%; inactive means the rest.

Tests used:
[1] = NCI Yeast Anticancer Drug Screen. Data for the rad50 strain (AID 155);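 further: 0% = growth of vehicle-only cultures of the same strain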; conditions: S. cerevisiae rad50 strain growth inhibition; at 50.0 µM; active compounds read high
In short: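 Genetically altered yeast (DNA repair pathway); compound treatment; growth inhibition vs vehicle ctrl.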

[2] = NCI Yeast Anticancer Drug Screen. Data for the mec2-1 strain (AID 157); conditions: S. cerevisiae mec2-1 strain, at 50.0 µM, active compounds read high
In short: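 Vehicle-treated cultures served as reference for growth inhibition of compound-exposed mec2-1 yeast.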

[3] = NCI Yeast Anticancer Drug Screen. Data for the sgs1 mgt1 strain (AID 161);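 further: 0% = growth of cultures given vehicle only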; conditions: S. cerevisiae sgs1 mgt1 strain, at 50.0 µM, active compounds read high
In short: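 Inhibition of yeast growth, normalised to vehicle-treated controls, is reported for a strain bearing genetic alterations in DNA damage repair.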

[4] = NCI Yeast Anticancer Drug Screen. Data for the cln2 rad14 strain (AID 165);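 further: 0% = growth equal to vehicle treated cultures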; conditions: S. cerevisiae cln2 rad14 strain, at 50.0 µM, active compounds read high
In short: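 Each compound was tested on cln2 rad14 yeast. Inhibition of growth was calculated against vehicle-exposed controls.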

[5] = NCI Yeast Anticancer Drug Screen. Data for the bub3 strain (AID 167); conditions: S. cerevisiae bub3 mutant strain, at 50.0 µM, active compounds read high
In short: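 Yeast carrying a defined mutation is treated with each compound, and growth is compared with that of vehicle-exposed cells to give inhibition.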

[6] = NCI Yeast Anticancer Drug Screen. Data for the mlh1 rad18 strain (AID 175); conditions: S. cerevisiae mlh1 rad18 strain growth inhibition; at 50.0 µM; active compounds read high
In short: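 Vehicle-treated cultures served as the reference for growth inhibition in a yeast strain carrying DNA damage repair alterations exposed to each compound.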

Measured: growth inhibition

O=c1cc(CO)oc2c3c(cc(O)c12)OCC(COC1OC(CO)C(O)C(O)C1O)=CC3 (stereo unspecified)
inactive: [1] -1.25% | [2] -8.75% | [3] -1.75% | [4] -13.9% | [5] -0.55% | [6] -0.9%

N#CC1C(=O)NC(=O)C(C#N)C1c1ccc(Cl)cc1Cl (stereo unspecified)
inactive: [1] 38.9% | [2] 10.1% | [3] 32.6% | [4] 22.1% | [5] -3.55% | [6] 19.9%

CC(/C=N/NC1=NCCCCN1)=N\NC1=NCCCCN1
inactive: [1] -4.95% | [2] -16% | [3] -15.6% | [4] 8.8% | [5] -10.6% | [6] -16.4%

CC1=CCC(C#N)N(C)C1c1ccccc1 (stereo unspecified)
inactive: [1] 2% | [2] -5.25% | [3] -13.4% | [4] -48.1% | [5] -12.3% | [6] 8.85%

c1ccc(C[P+]2(c3ccccc3)c3ccccc3-c3ccccc32)cc1
inactive: [1] -25.9% | [2] -8% | [3] -11.2% | [4] 4.15% | [5] -6.6% | [6] -38.2%

CC(C)CC(=O)Cc1ccccc1
inactive: [1] 18.8% | [2] 14.7% | [3] 19.2% | [4] -52.7% | [5] -2.2% | [6] -0.2%

Cc1ccc(CSCc2c(CSCc3ccc(C)cc3)c(CSCc3ccc(C)cc3)c(CSCc3ccc(C)cc3)c(CSCc3ccc(C)cc3)c2CSCc2ccc(C)cc2)cc1
inactive: [1] -6% | [2] 0.9% | [3] 5.8% | [4] 29.8% | [5] 1.75% | [6] 6.85%

COc1ccccc1NC(=O)OCc1ccco1
inactive: [1] 2.55% | [2] -6.9% | [3] 28.6% | [4] -65.2% | [5] 3.35% | [6] 6.85%

CSc1cc2c(cc1NC(C)=O)Cc1ccccc1-2
inactive: [1] 13.4% | [2] -3.75% | [3] 0.6% | [4] 10.5% | [5] 9.15% | [6] -13.4%

C1OC2OC3OCOC3C2O1 (stereo unspecified)
inactive: [1] 16.4% | [2] 2.85% | [3] -2.1% | [4] -58.2% | [5] 17% | [6] -8.8%

CCOC(=O)CCCCCOC1CCCCO1 (stereo unspecified)
inactive: [1] 7.4% | [2] 18.2% | [3] 11.2% | [4] -0.1% | [5] -7.35% | [6] -10.5%

Cc1ccc(SC(=O)N2C(=S)NC(=NC3CCCCC3)C23CCCCC3)cc1
inactive: [1] -14% | [2] -9.05% | [3] -4.05% | [4] -41.3% | [5] -32.5% | [6] -24.5%

CC(NC(=O)CNC(=O)CN)C(N)=O (stereo unspecified)
inactive: [1] -23.9% | [2] -0.65% | [3] -17.1% | [4] 5.9% | [5] 8.25% | [6] -17.2%

O=C(NCCCC1NC(=O)/C(=C(O)/C=C/C=C/c2ccccc2)C1=O)OCc1ccccc1 (stereo unspecified)
inactive: [1] 38.4% | [2] -1.65% | [3] 17.1% | [4] -2.75% | [5] 0.25% | [6] 21.8%

N#CC1(c2ccccc2)C(c2ccccc2)=C1c1ccccc1
inactive: [1] 1.75% | [2] 5.15% | [3] 2.25% | [4] -4.55% | [5] 8.7% | [6] -8.95%

CCS(=O)(=O)OCCOC
inactive: [1] -2.65% | [2] -26.1% | [3] -17.1% | [4] 57.6% | [5] -14.8% | [6] 10.2%

CCOC(=O)COc1ccc(Cc2ccc3c(c2)OCO3)cc1C
inactive: [1] -0.7% | [2] 3.1% | [3] -2.45% | [4] -6.05% | [5] 16.2% | [6] 0.9%

O=C(OCCCl)C1CC2C=CC1C2 (stereo unspecified)
inactive: [1] -4.5% | [2] -10.1% | [3] 3.85% | [4] 8.25% | [5] -7.2% | [6] -3.4%

C=CC(=O)NC(C)C(=O)O (stereo unspecified)
inactive: [1] -4.45% | [2] -2.5% | [3] 0% | [4] -7.05% | [5] -10.9% | [6] -4.15%

Cc1cc(C)nc(NS(=O)(=O)c2ccc(NC(=O)c3cccn4c(=O)c5ccccc5nc34)cc2)n1
inactive: [1] 12.7% | [2] 0.6% | [3] 16.9% | [4] 27.6% | [5] 27.1% | [6] 0.25%

CC(=O)C1(N=Nc2ccc(S(N)(=O)=O)cc2)CCOC1=O (stereo unspecified)
inactive: [1] 1.35% | [2] -11.3% | [3] -27.1% | [4] 32.4% | [5] -29.4% | [6] 22.7%

Oc1ccc(-c2cc(-c3c(O)cc(O)cc3O)on2)cc1
inactive: [1] 4.25% | [2] -1.45% | [3] -17.4% | [4] -2.85% | [5] -7.45% | [6] 9.35%

CN(C)CCCNC(=O)/C=C\C(=O)O
inactive: [1] 5.8% | [2] 3.9% | [3] 0.15% | [4] -4.9% | [5] 2.6% | [6] -6.15%

O=[N+]([O-])c1ccc2nc[nH]c2c1
inactive: [1] 48.8% | [2] 4.9% | [3] -6.4% | [4] 25.5% | [5] -0.2% | [6] 43.1%

COc1ccc2nc(Cl)sc2c1
inactive: [1] 32.4% | [2] -17.6% | [3] 41.4% | [4] 21.4% | [5] 42.1% | [6] 13.6%

Fc1ccccc1/C=C/c1cnnc2ccccc12
inactive: [1] 19.9% | [2] 11.1% | [3] 16.1% | [4] -20.4% | [5] 5.2% | [6] 3.15%

CCCCCCCCCCCCCCCCCC(=O)N/N=C/c1ccc(O)cc1
inactive: [1] -22.3% | [2] -12.4% | [3] -16.2% | [4] -61.2% | [5] -6.2% | [6] 1.85%

CCCCN(CCCC)CC(O)c1cc(-c2cc(C(O)CN(CCCC)CCCC)c3ccccc3n2)nc2ccccc12 (stereo unspecified)
inactive: [1] 50.9% | [2] -8.2% | [3] 46.1% | [4] -6.85% | [5] 5.3% | [6] 32.4%

COc1cc(C2c3cc4c(cc3OC(C)(N3CCCC3)C2C)OCO4)cc(OC)c1OC (stereo unspecified)
inactive: [1] -25.4% | [2] 6.95% | [3] -9.8% | [4] 14.2% | [5] -2.55% | [6] 0.25%

CC(=O)c1c2c(cc3c1CC1(C3)Cc3cc4c(c(C(C)=O)c3C1)CCC4)CCC2
inactive: [1] -21.5% | [2] -31.4% | [3] -4% | [4] -5.45% | [5] -3.35% | [6] -30.6%

CC(=O)c1cccc(N2COC(C)(C)c3nc4ccccc4n3C2)c1
inactive: [1] 5.9% | [2] -9.85% | [3] -20.1% | [4] 12.8% | [5] -19.9% | [6] -0.05%

Cc1ccc(S(=O)(=O)NCC(=O)OCc2ccccc2)cc1
inactive: [1] 4.15% | [2] 3.4% | [3] 1.2% | [4] -0.55% | [5] 12.4% | [6] 7.8%

c1ccc(-c2cc(-c3ccncc3)c(-c3ccccc3)nn2)cc1
inactive: [1] 7.85% | [2] 7.8% | [3] 24% | [4] 22% | [5] -1.1% | [6] 36.4%

CCCC(O)C(C)(C)C (stereo unspecified)
inactive: [1] -35.7% | [2] -67.5% | [3] -51.6% | [4] -11.2% | [5] -43.5% | [6] -42%

CCC1=C/C(=N/O)C(C)=CC1(C)C(Cl)(Cl)Cl (stereo unspecified)
inactive: [1] 25.7% | [2] 7.65% | [3] 10% | [4] 17.2% | [5] 17.9% | [6] 48.5%

CCOC(CN=C=S)OCC
inactive: [1] 4.25% | [2] -3.95% | [3] 16.6% | [4] 9.05% | [5] -3.35% | [6] 4.65%
